Assay results from the supplement of paper PMC3334620.
Over roughly 33,000 sequences, “E-score (-0.5 to 0.5)” has its median near -0.0059; the highest 2% begin near 0.26. The entries come from a sample that favours the highest values as a whole.

The sequences below were run against T1, Cin5 (UniProt P40917) (assay: PBM E-score (8-mer binding enrichment) (E-score (-0.5 to 0.5)); higher = stronger / more preferred TF binding). Details: protein concentration: 100 nM; construct: GST-full length.
T1 sequence: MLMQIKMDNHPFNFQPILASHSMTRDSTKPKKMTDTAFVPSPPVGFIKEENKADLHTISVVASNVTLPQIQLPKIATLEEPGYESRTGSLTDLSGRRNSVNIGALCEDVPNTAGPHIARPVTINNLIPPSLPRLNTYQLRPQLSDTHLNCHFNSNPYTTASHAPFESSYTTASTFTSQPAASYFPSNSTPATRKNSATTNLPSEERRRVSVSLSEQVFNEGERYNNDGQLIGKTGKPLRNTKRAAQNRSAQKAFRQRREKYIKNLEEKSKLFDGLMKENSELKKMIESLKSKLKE
Procedure: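 Universal 'all 10-mer' protein binding microarrays (Agilent AMADID 015681) probed with GST-tagged S. cerevisiae TFs (full-length or DBD) made by in vitro transcription/translation (PURExpress), about 100-200 nM. Bound TF was detected with fluorescent anti-GST. Each ungapped 8-mer (which stands for itself and its reverse complement) is scored by the PBM enrichment score (E-score), a modified Wilcoxon-Mann-Whitney statistic from -0.5 to +0.5, computed with the Universal PBM Analysis Suite. Scale: above 0.35 generally sequence-specific binding.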

Sequence | PBM E-score
ATCGTGTC | 0.0401
ACGGCGTC | -0.0496
TGATTACA | 0.301
AGGACCTC | -0.0477
ACTATTAT | 0.137
CATGCACA | 0.156
GATGACAC | 0.0142
ATATCCCC | 0.0837
GTGACGTA | 0.204
GTGCATCA | 0.00241
CGAAGTAG | 0.00111
GTGATGTA | 0.172
GTATTATA | 0.267
AAGGGTAC | -0.137
AGTTTCGC | 0.0693
CACCACGG | -0.325
TATCAACA | 0.108
TATCCCGA | 0.125
GATTAAGA | 0.104
GAAGTCCA | -0.133
GCATTCCA | -0.196
ATGCTTCA | 0.0559

Sequence | PBM E-score
CTAGTAAA | 0.165
AAAGCTAC | -0.0407
GTATCCAC | -0.00124
ATTACATC | 0.31
AAAGATTA | 0.249
ATATAAAC | 0.255
GGAACAAA | 0.32
GGAACAAC | 0.0525
ACTCCTGG | -0.216
ACTATAAT | 0.27
TAATAACA | 0.146
ATGCATCA | 0.287
AATAATGC | 0.145
AATATGAA | 0.258
ACTCGTGG | -0.041
CATTATTA | 0.223
ACCGCGAC | -0.104
ACATAATA | 0.364
AGATTACG | 0.419
TAAAAATA | 0.152
ATAGATTA | 0.302
AACTTTAT | 0.123

Sequence | PBM E-score
AATCGAGA | 0.171
CTAATCAG | 0.14
AATATCGA | 0.326
CACCTCTA | 0.0362
ACCAAACG | -0.038
CTGCTTAA | 0.00628
ATAACGTA | 0.313
GATAGATA | 0.0426
AACGTCGG | -0.0613
ATGCCCCA | -0.0481
TAATACCA | 0.279
ATGTATTA | 0.233
ATAATTTG | 0.208
AGATATGA | 0.272
ACCAAGCC | -0.172
ACGTGGAA | -0.00812
AAATAATA | 0.313
CTACTCAG | -0.0922
CTTACAAA | 0.192
CTAATCTA | 0.00395
ACTACGTG | -0.223
ATATAAAA | 0.154

Sequence | PBM E-score
AAATTATA | 0.262
GATTAATC | 0.145
ATCCGTTC | 0.0322
CATCTGCC | -0.0681
CTCAAACA | 0.0626
ATTATACA | 0.123
GCAGTACC | -0.0675
CGCTTTTC | -0.0646
GATATCGA | 0.0864
TTATTAAA | 0.278
CACAGCAG | 0.0514
CGCCAGGA | -0.0898
CTGGCTCA | 0.0435
CAAGCGCC | -0.291
ATTACGGG | 0.103
CTAGCCTC | -0.159
AGTACGTG | -0.096
GCAATTTA | 0.137
AGCTGCCG | -0.0554
CAGCTAAG | -0.252
CTACAAAA | 0.111
